High-throughput results: PubChem BioAssay, several laboratories
TLR9-MyD88 block – inhibitors of TLR9-MyD88 association in cells, primary screen, cell-based, CHO, BLA complementation, fluorescence. CCF4 FRET ratio. AID 504734, 2011. inhibition, % at 4.98 µM. 340,000 compounds, 0.21% hits. Toll-like receptor 9 (Homo sapiens) + Myeloid differentiation primary response protein …;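 active = inhibition above the mean over all tested compounds plus 3 SD, cut at about 21% in these data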;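 note: 0% = DMSO only wells and 100% = clavulanate BLA inhibitor control wells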
ABHD5 PLIN5 PPI – ABHD5-PLIN5 interaction inhibitors, primary screen, cell lysate, split luciferase complementation, luminescence; Perilipin-5 (Homo sapiens) + 1-acylglycerol-3-phosphate O-acyltransferase ABHD5 (Homo …; Split G. princeps luciferase complementation, 4 h; inhibition, % at 4 µM; 360,000 compounds, 0.78% hits;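 active = inhibition above the mean inhibition across every tested compound plus 3 SD, cut at about 22% in these data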;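 note: 0% = DMSO only wells and the 100% control is not disclosed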
NOD2-RIPK2 inh – NOD2-RIPK2 binding disruptors in cells, primary screen, fluorescence, CHO cells, BLA complementation; Receptor-interacting serine/threonine-protein kinase 2 (Homo sapiens), O43353; CCF4 ratio; inhibition, % at 4.98 µM; 360,000 compounds, 0.38% hits; AID 624267, 2012; in the data active = inhibition above about 21%;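 note: 0% = vehicle only and 100% = reference blocker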
Beta2AR agonist – beta2AR agonists driving receptor internalization, primary screen, cell-based, FAP fluorogen, flow cytometry; Beta-2 adrenergic receptor (Homo sapiens), P07550; Am2.2-beta2AR cells; response, % (test concentration not listed); 340,000 compounds, 0.43% hits; AID 504454, 2011;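 active = response above a set limit, near 3 SD of response in nonfluorescent compounds, cut at about 42% in these data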
TLR4 MyD88 comp – inhibitors of TLR4-MyD88 association in cells, primary screen, cell-based, HeLa CL3-4, BLA complementation, FRET ratio; Toll-like receptor 4 (Homo sapiens) + Myeloid differentiation primary response protein …; HeLa CL3-4 TLR4/MyD88 BLA complementation; inhibition, % at 8.4 µM; 200,000 compounds, 0.18% hits; in the data active = inhibition above about 25%;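 note: 0% = vehicle and 100% = reference inhibitor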
NTR1 ag – agonists of human NTR1, primary screen, imaging, U2OS cells, beta-arrestin-GFP, high content | NTR1-U2OS beta-arrestin-GFP spot imaging, agonist mode | activation, % at 20 µM | 330,000 compounds, 0.17% hits | AID 493036, 2011;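 active = activation at or above 40% of the spot to cytoplasm intensity ratio, with at least 20 cells analyzed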;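 note: 0% = DMSO without peptide and 100% = 100 nM NTR1 peptide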
Target sequence (P30989 whole entry, looked up): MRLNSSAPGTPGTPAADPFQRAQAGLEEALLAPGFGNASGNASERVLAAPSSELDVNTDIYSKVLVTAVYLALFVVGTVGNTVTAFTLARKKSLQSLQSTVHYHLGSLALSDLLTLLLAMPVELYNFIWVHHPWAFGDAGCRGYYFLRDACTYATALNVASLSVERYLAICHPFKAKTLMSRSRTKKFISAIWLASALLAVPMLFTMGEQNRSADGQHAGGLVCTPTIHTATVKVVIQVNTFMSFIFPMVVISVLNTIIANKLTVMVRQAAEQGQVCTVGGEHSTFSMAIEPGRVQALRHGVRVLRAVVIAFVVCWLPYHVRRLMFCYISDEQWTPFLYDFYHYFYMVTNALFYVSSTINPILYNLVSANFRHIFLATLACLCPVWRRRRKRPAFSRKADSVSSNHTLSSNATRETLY
ABHD5-PLIN5 conf – ABHD5-PLIN5 interaction inhibitors, confirmation, biochemical, luminescence. shares compounds with ABHD5 PLIN5 PPI. inhibition, % at 4 µM. 2,200 compounds, 67% hits. AID 651612, 2012; in the data active = inhibition above about 23%;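 note: 0% = DMSO vehicle wells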
HNF4 counter – HNF4 dimerization inhibitors, counter-screen for ABHD5-PLIN5 interaction inhibitor project, biochemical, split-luciferase complementation, luminescence. inhibition, % at 4 µM. 2,200 compounds, 77% hits. shares compounds with ABHD5 PLIN5 PPI;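 active = mean inhibition across replicate wells exceeding the computed hit threshold, cut at about 13% in these data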;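 note: light from luciferase halves that rejoin when HNF4 fusion proteins dimerize; 0% = DMSO only wells and the 100% control is not given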
Starred values were filed as active, the others as inactive; / = not tested or not shown. An excerpt weighted towards active compounds, which were near 1.5% of everything screened.

SMILES | TLR9-MyD88 block | ABHD5 PLIN5 PPI | NOD2-RIPK2 inh | Beta2AR agonist | TLR4 MyD88 comp | NTR1 ag | ABHD5-PLIN5 conf | HNF4 counter
N#CCCn1cc(C=C2C(=O)NC(=O)NC2=O)c(-c2ccccc2)n1 | -10 | 23* | -1 | 11 | 9 | 2 | 51* | 84*
CCOC(=O)[C@]12Cc3cc(C)ccc3[C@H]1N(Cc1ccccc1)C(=O)c1ccccc12 | -3 | -2 | -4 | 12 | / | / | / | /
C[N+](C)(N)CCOC(=O)C(O)(c1ccccc1)C1CCCCC1 (configuration not stated) | 1 | 2 | -14 | 98* | / | 1 | / | /
O=c1nc(/C=C/c2ccc(Cl)cc2Cl)cc(C(F)(F)F)[nH]1 | -1 | 36* | -1 | 10 | / | 5 | 70* | 48*
O=c1[nH]c(=S)[nH]c(O)c1/C=C1/C=c2ccccc2=N1 | 2 | -14 | -20 | 52* | / | / | / | /
CC1CN2c3ccc([N+](=O)[O-])cc3CC3(C(=O)N(C)C(=O)N(C)C3=O)C2C(C)O1 (configuration not stated) | 10 | 8 | -9 | 2 | / | -1 | / | /
CCCCn1c(NC(=O)c2ccco2)c(C(=O)OCC)c2nc3ccccc3nc21 | -13 | 31* | 1 | 2 | 10 | 0 | 41* | 62*
O=c1[nH]c(Cl)ccc1CN1CCOCC1 | -6 | 6 | -16 | 3 | / | -2 | / | /
S=P(Nn1cnnc1)(c1ccccc1)c1ccccc1 | -4 | 30* | -9 | -7 | -4 | -2 | 3 | 3
COc1nc(C)nc(NC(=O)NS(=O)(=O)c2ccccc2Cl)n1 | 11 | 1 | 10 | -2 | / | -2 | / | /
Cn1c(O)c(/C=C2\C=Nc3ccccc32)c(=O)n(C)c1=O | 0 | 35* | -3 | -3 | / | -2 | 7 | 17*
CN1C(=O)C(=Cc2cccnc2)C(=O)N(C)C1=O | -5 | 27* | -14 | 2 | / | -1 | 37* | 49*
COC(=O)C1=Nc2ccccc2/C1=C\c1c(O)n(C)c(=O)n(C)c1=O | / | 12 | 0 | 12 | / | 3 | / | /
COC(=O)c1nc(-c2ccc3c(n2)C(=O)C(N)=C(OC)C3=O)c(N)c(-c2ccc(OC)c(OC)c2O)c1C | -14 | 25* | 3 | 27 | / | 2 | -16 | 14*
O=C1CC(=O)N(c2ccccc2F)C(=O)N1 | -16 | 23* | 3 | -5 | / | -1 | 12 | 70*
COc1cccc(C2(O)CCN(Cc3ccncc3)CC2)c1 | 8 | 6 | 1 | 3 | -12 | -1 | / | /
O=C1NC(=O)N(c2ccc3c(c2)OCO3)C(=O)/C1=C\c1ccc(-c2ccccc2C(=O)O)o1 | 6 | 30* | 5 | 3 | / | 0 | 78* | 89*
O=C(O)c1cc[c]([Hg][Cl])cc1 | 3 | 82* | 3 | -2 | / | 0 | / | /
O=C1NC(=O)N(c2ccccc2)C(=O)/C1=C/c1coc2ccc(O)cc2c1=O | -5 | 37* | 1 | 14 | / | 4 | 90* | 88*
C[C@@H]1C[C@H]2OC(=O)C3(CO3)[C@H]2[C@H](O)[C@]2(C)C(=O)C3OC3[C@@H]12 (some centres not stated) | / | / | / | / | / | 2 | / | /
O=C(c1ccc2c(c1)OCO2)C1CCCN(CC2CCCCC2)C1 (configuration not stated) | -53 | 1 | -6 | 16 | -9 | 0 | / | /
O=C1NC(=O)N(c2ccc3c(c2)OCO3)C(=O)/C1=C/c1ccc(N2CCCCC2)o1 | 0 | 4 | -9 | -23 | 3 | 1 | / | /
CN1CCN(Cc2cc3c(cc2[N+](=O)[O-])OCO3)CC1 | 3 | 1 | -10 | 1 | / | 1 | / | /
CCCCCN1C(=O)c2ccccc2[C@@]2(C(=O)OCC)Cc3cc(OC)ccc3[C@@H]12 | / | 25* | -8 | / | / | / | 14 | 12
C#CCCC[C@@H]1OC(=O)CNC(=O)C([C@@H](C)CC)NC(=O)[C@@H]2CCCN2C(=O)C([C@@H](C)CC)OC(=O)[C@H](Cc2ccccc2)N(C)C(=O)[C@H](C(C)C)NC(=O)C1(C)C (some centres not stated) | / | 6 | -12 | / | / | / | / | /
SMILES | TLR9-MyD88 block | ABHD5 PLIN5 PPI | NOD2-RIPK2 inh | Beta2AR agonist | TLR4 MyD88 comp | NTR1 ag | ABHD5-PLIN5 conf | HNF4 counter
CN(C)c1ccc(/C=C/c2cc[n+](C)c3ccccc23)cc1 | -3 | 23* | -12 | -38 | 1 | / | 31* | 30*
COc1ccc(Cn2c(N)c(C(=O)NCc3ccco3)c3nc4ccccc4nc32)cc1 | -15 | 22* | -6 | 3 | -24 | 5 | / | /
CN1C2CCC1C(C(=O)O)C(OC(=O)c1ccccc1)C2 (configuration not stated) | 2 | 5 | 11 | 3 | / | -1 | / | /
CCCC[N+]12CCC(CC1)C(=C(c1ccccc1)c1ccccc1)C2 | 0 | 3 | 0 | 0 | -4 | 1 | / | /
Cc1cc(/C=C2\C(=O)NC(=O)N(c3ccc(Cl)cc3)C2=O)c(C)n1-c1cccc(C(=O)O)c1 | -1 | 12 | -1 | -7 | / | -2 | / | /
CC1=CC2/C=C(\C)CCC(O)C(O)/C=C/C(=O)C23C(=O)NC(CC(C)C)C3C1C (configuration not stated) | -8 | 65* | 9 | 40 | 1 | 12 | 90* | 103*
CCOC(=O)[C@]12Cc3cc(OC)ccc3[C@H]1N(Cc1ccccc1)C(=O)c1ccccc12 | 2 | -10 | 4 | 10 | / | / | / | /
O=C(CCC(=O)N1C[C@H]2C[C@@H](C1)c1cccc(=O)n1C2)NCc1ccc(F)cc1 | 2 | 5 | 2 | -3 | / | -1 | / | /
CCOC(=O)NC1CCc2cc(OC)c(OC)c(OC)c2-c2ccc(OC)c(=O)cc21 (configuration not stated) | 1 | -8 | 14 | 10 | / | / | / | /
O=C1NC(=O)N(c2ccc3c(c2)OCO3)C(=O)/C1=C\c1ccsc1 | / | 25* | -3 | -4 | / | 4 | 66* | 56*
O=C1/C(=C\c2cc3c(cc2Br)OCO3)N2CCC1CC2 | -2 | 5 | 3 | -3 | -11 | 2 | / | /
